Assay results reported in PubChem BioAssay (NCI).
The panel holds about 83,000 compounds, 20% with a hit somewhere; the sample as a whole holds those more often.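 Percent growth is the endpoint: 0 to 100 indicates growth inhibition (40 means 60% inhibition), 0 means no net growth, and negative values indicate cell death.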 Active and inactive are the calls of the source. How the source made its calls: active means growth percent below 10; inactive means the rest.

Assays:
Assay in all cases: NCI-60 one-dose screen, 48 h (100 = growth as untreated, 0 = no growth, -100 = all killed)
Settings in all cases: 10 µM unless noted
[1] = test system: SR leukemia
[2] = test system: RPMI-8226 leukemia
[3] = test system: OVCAR-8 ovarian
[4] = test system: OVCAR-5 ovarian
[5] = test system: OVCAR-4 ovarian
[6] = test system: SK-OV-3 ovarian
[7] = test system: IGROV1 ovarian
[8] = test system: OVCAR-3 ovarian
[9] = test system: NCI/ADR-RES ovarian
[10] = test system: HS 578T breast

Measured: growth

CCN1CCN(Cc2ccc(NC(=O)Nc3cccc(-n4ccc5c(NC(=O)c6ccccc6)nccc54)c3)cc2C(F)(F)F)CC1
inactive: [1] 64.3% | [2] 99.1% | [3] 91% | [4] 101% | [5] 95.8% | [6] 78.3% | [7] 74.8% | [8] 57.3% | [9] 92.1%

Cc1nc(N)nc(SCc2ccccc2)c1Br
inactive: [1] 74.4% | [2] 81.1% | [3] 89.9% | [4] 111% | [5] 86.2% | [6] 84.2% | [7] 82.7% | [10] 87.6% | [9] 95.9%

O=C1CCC(c2c(O)cc(O)c3c(=O)c(O)c(-c4ccc(O)c(O)c4)oc23)N1 (stereo unspecified)
inactive: [1] 96.2% | [2] 99.5% | [3] 105% | [4] 104% | [5] 108% | [6] 85.1% | [7] 107% | [10] 100% | [9] 96.8%

O=C(Nc1ccc(-n2ccc3c(NC(=O)c4ccccc4)nccc32)cc1)Nc1cccc(C(F)(F)F)c1
inactive: [1] 18.8% | [2] 19.4% | [3] 48.5% | [4] 81.8% | [5] 26% | [6] 92.2% | [7] 54.1% | [8] 15.2% | [9] 65.7%

COc1ccc(-c2nn(-c3ccc(NC(=O)Nc4ccc(Cl)c(Cl)c4)cc3)cc2-c2ccncc2)cc1Cl
active: [1] 5.18% | [2] -30% | [8] 7.34%
inactive: [3] 11.6% | [4] 22.6% | [5] 49.4% | [6] 34.6% | [7] 36.6% | [9] 12.8%

C=CC(=O)Nc1cccc(Nc2nc(Nc3ccc(OCCOC(F)F)cc3)ncc2F)c1
active: [6] -25%
inactive: [1] 10.5% | [2] 42.1% | [3] 46% | [4] 45.6% | [5] 40.6% | [7] 14% | [10] 23.4% | [9] 44.6%

O=C(NCCNc1nccc(-c2c(-c3cccc(O)c3)nc3sccn23)n1)Nc1cc(C(F)(F)F)cc(C(F)(F)F)c1
inactive: [1] 65.3% | [2] 45.7% | [3] 52.8% | [4] 96.5% | [5] 121% | [6] 89.3% | [7] 65.2% | [8] 82.2% | [9] 87.8%

Cc1ccc2nc(-c3ccc(-n4on4-c4ccc(/C=C/c5ccc(-n6on6-c6ccc(-c7nc8ccc(C)cc8s7)cc6)cc5S(=O)(=O)O)c(S(=O)(=O)O)c4)cc3)sc2c1
inactive: [1] 113% | [2] 102% | [3] 116% | [4] 105% | [5] 118% | [6] 113% | [7] 101% | [8] 107% | [9] 109%

CNC(=O)NN
inactive: [1] 104% | [2] 91.9% | [3] 97.5% | [4] 82.5% | [5] 110% | [6] 95.9% | [7] 108% | [8] 91.8% | [9] 105%

Cc1cc(NC(=O)c2cccc(C(F)(F)F)c2)ccc1-n1ccc2c(NC(=O)c3ccccc3)nccc21
inactive: [1] 96.3% | [2] 73.3% | [3] 98.2% | [4] 98.3% | [5] 96.7% | [6] 108% | [7] 92.7% | [8] 95.7% | [9] 102%

C=C(C)[C@@H]1C/C=C(\COC(=O)[C@H](OC(C)=O)C(NC(=O)c2ccccc2)c2ccccc2)CC[C@H]2O[C@]2(C)CC/C=C(\C)CC1 (stereo partly specified)
inactive: [3] 86.7% [5 µM] | [4] 88.7% [5 µM] | [5] 62.3% [5 µM] | [6] 87.7% [5 µM] | [7] 45.9% [5 µM] | [10] 79.5% [5 µM] | [9] 62.9% [5 µM]
active: [1] 3.12% [5 µM] | [2] -6.61% [5 µM]

COc1cc(-c2nc3ccccc3s2)ccc1OCc1nc2n(n1)S(=O)(=O)c1ccccc1N2C
inactive: [1] 27.1% | [2] 61.2% | [3] 74.5% | [4] 99.1% | [5] 93.3% | [6] 84.6% | [7] 25.6% | [10] 48.7% | [9] 93%

C=CC(C)(O)CCC1C(=C)CCC2C(C)(C)CCCC12C (stereo unspecified)
inactive: [1] 90.2% | [2] 102% | [3] 114% | [4] 106% | [5] 114% | [6] 94.1% | [7] 108% | [8] 105% | [9] 101%

CC(=O)Nc1ccc([I+]c2ccc([N+](=O)[O-])cc2)cc1
inactive: [1] 87.7% | [2] 92.7% | [3] 95% | [4] 116% | [5] 90% | [6] 94.4% | [7] 80.8% | [8] 94.9% | [9] 113%

Cc1nssc1=S
inactive: [1] 97.6% | [2] 97% | [3] 97.9% | [4] 94.6% | [5] 109% | [6] 110% | [10] 98.3% | [9] 96.6%
active: [7] -13.5%

Nc1nccc2c1ccn2-c1ccc(NC(=O)Nc2cccc(C(F)(F)F)c2)cc1
inactive: [1] 91.5% | [2] 67.4% | [3] 93.1% | [4] 97.9% | [5] 108% | [6] 104% | [7] 95.1% | [8] 80.8% | [9] 89.3%

Cc1ccc(Cn2cc(COc3ccc4c5ccnc(C)c5n(CCCc5ccccc5)c4c3)nn2)cc1
inactive: [1] 81.9% | [2] 64.2% | [3] 94.2% | [4] 103% | [5] 96% | [6] 96.9% | [7] 87.5% | [10] 89.8% | [9] 76.4%

Fc1ccc(/C=N/n2c(-c3cc(Cl)cc(Cl)c3Cl)nn(CNc3ccc(Cl)nn3)c2=S)cc1
inactive: [1] 79.7% | [2] 82.4% | [3] 95.7% | [4] 89.9% | [5] 91.8% | [6] 90.2% | [7] 96.3% | [10] 108% | [9] 86.7%

O=C(COc1ccc(Cl)cc1Cl)N1N=C(c2ccc(Cl)cc2Cl)CC1(O)c1cc(F)c(Cl)cc1Cl (stereo unspecified)
inactive: [1] 23.2% | [2] 144% | [3] 93.2% | [4] 105% | [5] 116% | [6] 110% | [7] 69.7% | [10] 122% | [9] 106%

Cc1c(NC(=O)c2sc3nc4c(cc3c2N)CN(Cc2ccccc2)CC4)cccc1C(F)(F)F
inactive: [1] 20.1% | [2] 36.3% | [3] 63.1% | [4] 79.6% | [5] 60% | [6] 77.8% | [7] 51% | [10] 31% | [9] 43.7%

Cc1[nH]n(C(=O)c2ccncc2)c(=O)c1N=Nc1ccc(S(=O)(=O)Nc2ccncn2)cc1
inactive: [1] 78.1% | [2] 60.1% | [3] 104% | [4] 114% | [5] 103% | [6] 111% | [7] 101% | [10] 96.7% | [9] 114%

S=c1ssnc1-c1ccccn1
active: [1] -25.5% | [10] -7.73%
inactive: [2] 10.2% | [3] 54.9% | [4] 70.1% | [5] 56.1% | [6] 67.8% | [7] 15.2% | [9] 48.4%

CSc1nc(N)nc2c1ncn2C
inactive: [1] 91.7% | [2] 96.4% | [3] 106% | [4] 100% | [5] 103% | [6] 90.4% | [7] 106% | [10] 106% | [9] 98.8%

COc1cc(-c2nc3ccccc3s2)ccc1OCc1nc2n(n1)S(=O)(=O)c1ccccc1N2c1ccccc1
inactive: [1] 23.7% | [2] 88.9% | [3] 103% | [4] 104% | [5] 102% | [6] 110% | [7] 56.1% | [10] 97% | [9] 107%

O=C1OC(=O)C2C3CC(c4ccccc43)C12 (stereo unspecified)
inactive: [1] 104% | [2] 99.7% | [3] 92.4% | [4] 85.5% | [5] 112% | [6] 95.8% | [7] 109% | [8] 125% | [9] 112%

Cc1c(F)cccc1NC(=O)c1sc2nc3c(cc2c1N)CCCCC3
inactive: [1] 16.8% | [2] 35.3% | [3] 80.3% | [4] 90.1% | [5] 75.6% | [6] 66.2% | [7] 53.7% | [8] 34.6% | [9] 43.9%

Cc1cn([C@]2(CF)O[C@H](CO)C2C)c(=O)[nH]c1=O (stereo partly specified)
inactive: [1] 181% | [2] 150% | [3] 110% | [4] 94.5% | [5] 113% | [6] 122% | [10] 110% | [9] 113%
active: [7] -29.1%

Nc1ncc(-c2ccc3ncnc(Nc4ccc(F)c(Cl)c4)c3c2)cn1
inactive: [2] 50% | [3] 61.3% | [4] 80.3% | [6] 65.7% | [9] 59.4%
active: [1] -35.1% | [5] -17.3% | [7] 1.68% | [8] -57.4%

OC[C@@H](O)C(O[C@@H]1O[C@H](CO)[C@H](O)[C@H](O)[C@H]1O)[C@H](O)[C@@H](O)CO (stereo partly specified)
inactive: [1] 87.4% | [2] 103% | [3] 98.6% | [4] 91.8% | [5] 106% | [6] 99.5% | [7] 95.9% | [10] 129% | [9] 95.4%
